C=CC(=O)Nc1cc(-n2c(=O)ccc3cnc4ccc(-c5ccc(NS(C)(=O)=O)cc5)cc4c32)ccc1C [BMX-IN-1]
Kinases covered (BTK): BTK

C#Cc1cccc(Nc2ncnc3cc(OC)c(OC4CCN(C)CC4)cc23)c1 [BI00007366]
Kinases covered (BUB1): BUB1

COc1cc2ncnc(Nc3ccc(F)c(Cl)c3)c2cc1O[C@H]1CC[C@H](N)CC1 [BIBW3133BS]
Kinases covered (BUB1): BUB1

CN(C)C/C=C/C(=O)Nc1ccc(C(=O)N2CCC[C@@H](Nc3ncc(Cl)c(-c4c[nH]c5ccccc45)n3)C2)cc1 [THZ531]
Kinases covered (CDK12): CDK12 | Kinases covered (CDK13): CDK13

COC[C@@H](C)N[C@H]1CC[C@H](Nc2cc(-c3cccc(NCC4(C#N)CCOCC4)n3)c(Cl)cn2)CC1 [NVP-2]
Kinases covered (CDK13): CDK13 | Kinases covered (CDK9): CDK9

Cn1ncc2cc(-c3cnc(N)c(Cl)c3N3CCC4(CCNC4=O)CC3)ccc21 [CCT251921]
Kinases covered (CDK19): CDK19 | Kinases covered (CDK8): CDK8

Cn1cc(-c2ccc(-c3cncc(Cl)c3N3CCC4(CCNC4=O)CC3)cc2)cn1 [CCT251545]
Kinases covered (CDK19): CDK19 | Kinases covered (CDK8): CDK8

CC(C)COC(=O)c1ccc2c(c1)/C(=C/Nc1ccc(S(N)(=O)=O)cc1)C(=O)N2 [GW416981X]
Kinases covered (CDK3): CDK3

CN(C)C/C=C/C(=O)Nc1ccc(C(=O)Nc2cccc(Nc3ncc(Cl)c(-c4c[nH]c5ccccc45)n3)c2)cc1 [THZ1]
Kinases covered (CDK7): CDK7

CCC(NN(C)C)=C1C(=O)Nc2ccc(C(C)=O)cc21 [BI00036838]
Kinases covered (CDK7): CDK7

Reference: publication PMC7826789 (International Journal of Molecular Sciences, 2021)
